An excerpt weighted towards active compounds, which were near 21% of everything screened.
Shiga inhibitor – blocks Shiga toxin action in Vero cells; Vero cells, Shiga toxin protein synthesis inhibition reporter; inhibition, % at 38.7 µM; actives 9.2% (n = 290,000); AID 2315; in the data active = inhibition mostly above about 28%, no sharp cut-off; inactive = mostly below about 43%; also: 0% is about no effect
HCV inhibitor – inhibitors of hepatitis C virus infection; Huh7.5.1 HCVcc-Cre infection, luciferase reporter, 44 h; Potency, µM (series often up to 41.8 µM), without a hit: at the highest dose activity change, negative = inhibition, most hits filed as inhibitors; actives 3.4% (n = 340,000); also: potency is read from the fitted curve at half-maximal effect; % is scaled to controls: 0 for no effect and ±100 for the full control effect
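Cells seeded at 1,000/well and cultured 4 h, then compounds added followed by HCVcc-Cre virus (~0.5 moi). After 44 h further culture, luciferase substrate was added, plates held 15 min at room temperature, and luminescence read for 15 sec.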
Pf growth 96h – P. falciparum growth inhibition at 96 hours. Potency, µM (doses to about 28.7 µM), for inactives: top-dose activity change, negative = inhibition, most hits filed as inhibitors. AID 504834. P. falciparum luciferase reporter growth, 96 h. actives 6.9% (n = 320,000); also: potency is read from the fitted curve at half-maximal effect; % is scaled to controls: 0 for no effect and ±100 for the full control effect
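Two parasite generations (96 h, 37 C, 5% CO2) of compound exposure in infected erythrocytes (0.05% parasitemia, 2% hematocrit). Luciferase-reporter P. falciparum; decreased luminescence indicates inhibited growth, aimed at apicoplast-acting delayed death.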
CHX counter – counter-screen hit for Shiga toxin inhibitors, cycloheximide. cell reporter, cycloheximide protein synthesis inhibition counterscreen. max response, %. actives 12% (n = 300,000). AID 2314; in the data active = max response mostly above about 13%, no sharp cut-off; inactive = mostly below about 14%; also: read at 38.3 µM for the half of the compounds with a filed dose; 0% is about no effect
Pf growth 48h – inhibits P. falciparum growth in the first generation, 48 h. actives 5.9% (n = 310,000). Potency, µM (top dose mostly 28.7 µM), for the others: top-dose activity change, negative = inhibition, most hits filed as inhibitors. AID 504832. P. falciparum luciferase growth in erythrocytes, 48 h; also: potency is read from the fitted curve at half-maximal effect; % is scaled to controls: 0 for no effect and ±100 for the full control effect
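Growth was read as firefly luciferase luminescence after a 48 h, 37 C, 5% CO2 exposure of compounds to reporter-bearing P. falciparum cultures (0.1% parasitemia, 2% hematocrit final) in Albumax-supplemented RPMI 1640.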
HCMV inh – blocks human cytomegalovirus replication. activity change, negative = inhibition, % at 57.5 µM. HFF cells, HCMV-luciferase reporter, 72 h; active compounds read low. AID 1259415. actives 4.5% (n = 410,000); in the data active = activity change below about -60%; inconclusive = no clear call, values can overlap the other calls; inactive = above about -39%; also: % is scaled to controls: 0 for no effect and ±100 for the full control effect
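Two-dose cell screen: HFF monolayers treated with compounds and infected with luciferase-expressing HCMV at 1 PFU/cell, 72 h at 37C, then lysed for luciferase measurement.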
Active calls of the source: *; ? = inconclusive; nt = no result shown. Unless noted, calls follow the shape of the dose curve; as a rule, active = well fitted inhibition curve with a large enough effect; inconclusive = small, poorly fitted or top-dose-only effect, or another doubt; inactive = no such curve, though single readings can be large or run the other way.

SMILES	Shiga inhibitor	HCV inhibitor	Pf growth 96h	CHX counter	Pf growth 48h	HCMV inh
COC(=O)c1ccc(CSc2ncnc3c2nnn3-c2ccc(OC)cc2)o1	-2	3%	9.3µM*	8	0%	-27
O=C(COC(=O)C1C2CC3OC(=O)C1C3C2)Nc1ccc(Cl)cc1 (stereo unspecified)	6	9%	49%	14	5%	-7
COc1ccc(-c2csc(/C=C/c3ccc4c(c3)OCO4)n2)cc1OC	28	-7%	0%	7	9%	12
COc1cc(/C=C2\C(=N)N3N=CSC3=NC2=O)ccc1OS(=O)(=O)c1ccccc1	18	9%	?	16*	1%	4
COc1ccc(OC)c(NC(=O)c2cc(=O)c3c(C)cc(C)cc3o2)c1	nt	nt	nt	nt	nt	-3
O=C(CSc1nnc(NC(=O)c2ccccc2)s1)NC1CCCC1	43	16%	42%	17*	84%	5
Cc1cccc(Cl)c1NC(=S)NCCc1ccccn1	-6	3%	5%	-1	-14%	-20
CN(C)c1ccc(C(=O)/C=C/c2cccnc2)cc1	82*	-3%	8%	46*	-2%	-67*
Cc1cc2nn(-c3cccc4ccccc34)nc2cc1N	44*	8%	nt	22*	?	35
CCCCS(=O)(=O)CC(O)CSc1nc(-c2ccc(C)cc2)cc(-c2ccccc2)c1C#N (stereo unspecified)	nt	nt	nt	nt	nt	1
O=c1[nH]c(-c2ccccn2)nc2sc(-c3ccccc3)cc12	118*	1.6µM*	?	49*	62%	-112*
Cc1cc(NC(=O)c2ccccc2F)cc(C)c1OCC(=O)N1CCOCC1	20	-2%	12%	12	34%	-98*
Cc1cccc(NC(=S)NCc2ccc(F)cc2)c1C	2	?	?	-4	?	-26
Cc1ccc(CNc2cnccn2)cc1	27*	15%	-5%	12	5%	48
Cc1ccc(OCC(=O)NCCC2=CCCCC2)cc1	-52	-10%	?	18	-1%	-24
CCOc1nc(NCCO)nc(Nc2ccccc2F)n1	48	-18%	25%	17*	22%	0
COc1cccc2c(=O)c(C/C=C(/C)Cl)c(C)[nH]c12	-11	-10%	nt	-3	0.74µM*	-14
c1ccc2c(Nc3nnc(-c4ccncc4)s3)cccc2c1	34*	?	80%	48*	79%	-21
CCCc1cc(C(=O)Nc2ccc(OC)cc2[N+](=O)[O-])cs1	60	-9%	?	28*	36%	1
N/C(CC(=O)Nc1ccc(F)c(Cl)c1)=N\OC(=O)c1cccs1	25	-29%	?	-2	?	98
O=C(COC(=O)CNC(=O)c1ccc([N+](=O)[O-])o1)Nc1ncc(C(F)(F)F)cc1Cl	nt	2.8µM*	?	nt	?	-13
O=C(CCS(=O)(=O)c1ccccc1)Nc1nc2ccc(F)cc2s1	nt	5%	?	nt	?	-3
CC1=C(c2ccc(C)cc2)S(=O)(=O)N(Cc2ccc(C(=O)Nc3ccc(C)c(F)c3)cc2)C1=O	nt	nt	nt	nt	nt	-24
O=C(NCc1ccccc1Cl)C(=O)NCC(c1ccco1)N1CCOCC1 (stereo unspecified)	-6	-5%	28%	-4	-17%	-12
Cc1cccc(Cn2nnc3ccccc32)c1O	nt	-22%	?	nt	?	-21
SMILES	Shiga inhibitor	HCV inhibitor	Pf growth 96h	CHX counter	Pf growth 48h	HCMV inh
COC(=O)c1ccc(CN2C(=O)NC3(CCC(C)CC3)C2=O)cc1 (stereo unspecified)	120*	-21%	-1%	53*	-4%	0
O=C(Nc1ccccc1)c1ccccc1Oc1ccc(C(F)(F)F)cc1[N+](=O)[O-]	-13	9%	17%	0	-14%	?
COc1ccccc1-n1cnc2c(c1=O)c1nc3ccccc3nc1n2CCc1ccccc1	-12	4%	42%	-6	44%	?
Nc1ccc2nc(SCc3cccc(F)c3)sc2c1	152*	-5%	2%	42*	303%	0
Cc1ccc(C(O)Cn2nc(C)cc2C)cc1 (stereo unspecified)	nt	18%	87%	nt	-2%	-16
CCOC(=O)C1=C(C)NC(=S)NC1c1ccsc1 (stereo unspecified)	17	-19%	11%	-3	-15%	?
COc1ccc(-c2cc(C(F)(F)F)n3nc(C(=O)Nc4cc(C)ccc4C)cc3n2)cc1	nt	nt	nt	nt	nt	15

Assay outcomes deposited in PubChem BioAssay by National Center for Advancing Translational Sciences (NCATS).
